From the supplement of paper PMC12645437, “Orthogonal IMiD-Degron Pairs Induce Selective Protein Degradation in Cells” (ACS Chemical Biology, 2025)
Whole data set: some 8,300 sequences, median “log2 fold change of degron read counts, EGFP-low vs EGFP+ sorted cells (limma voom), compound-induced degradation” near -1.1, cut for the highest 2% near 3.2. The sample as a whole holds a higher share of the highest values than the screen did.

T1: CRBN, Q96SW2
T1 chain: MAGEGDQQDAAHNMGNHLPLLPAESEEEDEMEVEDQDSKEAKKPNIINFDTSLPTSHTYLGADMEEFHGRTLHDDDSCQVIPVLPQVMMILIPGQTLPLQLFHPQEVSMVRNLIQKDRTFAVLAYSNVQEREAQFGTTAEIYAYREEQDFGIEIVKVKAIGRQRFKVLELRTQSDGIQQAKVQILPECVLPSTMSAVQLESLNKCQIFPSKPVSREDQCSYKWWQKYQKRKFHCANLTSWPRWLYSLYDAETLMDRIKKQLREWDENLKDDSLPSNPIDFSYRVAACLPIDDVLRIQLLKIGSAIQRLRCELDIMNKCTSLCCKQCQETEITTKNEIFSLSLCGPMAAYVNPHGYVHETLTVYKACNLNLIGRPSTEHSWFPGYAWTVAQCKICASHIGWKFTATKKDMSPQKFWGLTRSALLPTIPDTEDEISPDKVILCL


Biological target: T1, CRBN, Q96SW2
Assay: log2 fold change of degron read counts, EGFP-low vs EGFP+ sorted cells (limma voom), compound-induced degradation; higher = more compound-induced degradation of the degron-EGFP fusion; degrons are variants of IKZF1/3 zinc finger 2; compound dose not given here
Settings: Jurkat, 18 h
[1] = compound: compound 19 (5-tert-butyl-thalidomide)
[2] = compound: compound 22 (5-morpholino-thalidomide)
[3] = compound: compound 33 (diphenyl IMiD analogue)
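Note: pooled lentiviral library of zinc finger degron-EGFP fusions in mCherry-positive Jurkat cells, FACS-sorted after compound exposure, with degron abundance counted by next-generation sequencing.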

Row | Sequence | log2 fold change of degron read counts [1] | log2 fold change of degron read counts [2] | log2 fold change of degron read counts [3] | log2 fold change of degron read counts (compound: thalidomide)
1 | FECNQCGAGFTQKGNLLRHIKL [46F_47E_49N_50Q_52G_53A_54G_55F_67L_, Q9UKT9] | -2.2 | -2.79 | -2.43 | -2.17
2 | LLCNQCGFQCTQKGNLLRHIKL [46L_47L_49N_50Q_52G_53F_54Q_55C_67L_, Q9UKT9] | -2.02 | -1.96 | -2.15 | -1.68
3 | FQCNVCGAYFTQKGNLLRHIKL [46F_47Q_49N_50V_52G_53A_54Y_55F_67L_, Q9UKT9] | -2.25 | -1.8 | -0.854 | 1.41
4 | FICEICGHAFTQKGNLLRHIKL [46F_47I_49E_50I_52G_53H_54A_55F_67L_, Q9UKT9] | -3.32 | -2.94 | -2.31 | -1.67
5 | FRCDQCGACFTQKGNLLRHIKL [46F_47R_49D_50Q_52G_53A_54C_55F_67L_, Q9UKT9] | -2.93 | -3.5 | -1.12 | -2.52
6 | FHCEICGHSFTQKGNLLRHIKL [46F_47H_49E_50I_52G_53H_54S_55F_67L_, Q9UKT9] | -2.93 | -3.88 | -2.79 | -3.22
7 | FTCNQCGHFFTQKGNLLRHIKL [46F_47T_49N_50Q_52G_53H_54F_55F_67L_, Q9UKT9] | -1.82 | -2.32 | -2.31 | -2.01
8 | FICEICGRCFTQKGNLLRHIKL [46F_47I_49E_50I_52G_53R_54C_55F_67L_, Q9UKT9] | -2.73 | -1.99 | -0.856 | -0.602
9 | FCCPVCGAHFTQKGNLLRHIKL [46F_47C_49P_50V_52G_53A_54H_55F_67L_, Q9UKT9] | 1.59 | 0.752 | 1.65 | 0.961
10 | LRCNQCGFFCTQKGNLLRHIKL [46L_47R_49N_50Q_52G_53F_54F_55C_67L_, Q9UKT9] | -1.45 | -1.65 | -1.16 | -0.846
11 | FGCEICGASFTQKGNLLRHIKL [46F_47G_49E_50I_52G_53A_54S_55F_67L_, Q9UKT9] | 3.07 | 2.12 | 1.77 | 1.03
12 | FSCEICGASFTQKGNLLRHIKL [46F_47S_49E_50I_52G_53A_54S_55F_67L_, Q9UKT9] | 3.56 | 2.8 | 2.11 | 1.64
13 | FMCEICGASFTQKGNLLRHIKL [46F_47M_49E_50I_52G_53A_54S_55F_67L_, Q9UKT9] | 1.61 | 1.94 | 2.9 | 2
14 | FQCEICGASFTQKGNLLRHIKL [46F_47Q_49E_50I_52G_53A_54S_55F_67L_, Q9UKT9] | 2.5 | 2.8 | 2.23 | 3.75
15 | FKCEICGASFTQKGNLLRHIKL [46F_47K_49E_50I_52G_53A_54S_55F_67L_, Q9UKT9] | 1.57 | -0.809 | -2.2 | -0.268
16 | FDCEICGASFTQKGNLLRHIKL [46F_47D_49E_50I_52G_53A_54S_55F_67L_, Q9UKT9] | 3.18 | 0.784 | 0.437 | 1.24
17 | FCCEICGASFTQKGNLLRHIKL [46F_47C_49E_50I_52G_53A_54S_55F_67L_, Q9UKT9] | 3.35 | 2.7 | 2.35 | 2.35
18 | FYCEICGASFTQKGNLLRHIKL [46F_47Y_49E_50I_52G_53A_54S_55F_67L_, Q9UKT9] | 3.72 | 3.7 | 2.91 | 1.64
19 | FHCEICGASFTQKGNLLRHIKL [46F_47H_49E_50I_52G_53A_54S_55F_67L_, Q9UKT9] | 3.13 | 2.67 | 1.52 | 0.22
20 | FWCNICGAGFTQKGNLLRHIKL [46F_47W_49N_50I_52G_53A_54G_55F_67L_, Q9UKT9] | 1.8 | 1.84 | 0.64 | -0.741
21 | FTCDQCGAIFTQKGNLLRHIKL [46F_47T_49D_50Q_52G_53A_54I_55F_67L_, Q9UKT9] | -3.12 | -2.8 | -2.46 | -2.63
22 | LTCEICGFFCTQKGNLLRHIKL [46L_47T_49E_50I_52G_53F_54F_55C_67L_, Q9UKT9] | 0.0809 | 0.0956 | 0.606 | 0.98
23 | FFCNICGAKFTQKGNLLRHIKL [46F_47F_49N_50I_52G_53A_54K_55F_67L_, Q9UKT9] | 1.77 | 1.78 | 0.0329 | -0.6
24 | FQCNVCGAGFTQKGNLLRHIKL [46F_47Q_49N_50V_52G_53A_54G_55F_67L_, Q9UKT9] | -0.572 | -0.754 | -0.58 | 1.66
25 | FQCNQCGRQFTQKGNLLRHIKL [46F_47Q_49N_50Q_52G_53R_54Q_55F_67L_, Q9UKT9] | -3.25 | -3.61 | -3.19 | -2.34
26 | FKCDQCGAQFTQKGNLLRHIKL [46F_47K_49D_50Q_52G_53A_54Q_55F_67L_, Q9UKT9] | -2.9 | -3.7 | -3.4 | -3.16
27 | FECDQCGANFTQKGNLLRHIKL [46F_47E_49D_50Q_52G_53A_54N_55F_67L_, Q9UKT9] | -3.58 | -4.58 | -1.92 | -1.86
28 | FACEQCGAFFTQKGNLLRHIKL [46F_47A_49E_50Q_52G_53A_54F_55F_67L_, Q9UKT9] | -1.43 | -2.96 | -2.14 | -2.45
